Results on 52 compounds are retold here after PubChem BioAssay.

Assay [1] in a line: A549 cell cytotoxicity, dose response, cytotoxicity control, plate reader, cherry-pick, antagonist series (AID 743412).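 Further: 0% = neutral control wells and -100% = positive control wells.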 As to conditions: series mostly up to 26 µM.
The nature of assay [2]: HepG2 cell cytotoxicity, dose response, cytotoxicity control, plate reader, cherry-pick, antagonist series (AID 743416).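 Further: 0% = neutral control wells and -100% = positive control wells.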 As to conditions: series mostly up to 26 µM.
Assay [3] has as its target Melanocortin receptor 4 (Homo sapiens) (UniProt P32245). As to the kind of experiment: MC4R antagonists, dose response, counter-screen for LGR2 antagonist project, cell-based, plate reader, cherry pick (AID 743444). As to conditions: MC4R-expressing cells, antagonist mode; series mostly up to 35 µM.

Entries with a potency or affinity are not part of this list. A number with no mark means an inactive call. Activity calls are given as the source filed them. How the calls were made is not given here.

In the case of `Cc1ccc(-c2nc(-c3ccccn3)no2)cc1[N+](=O)[O-]`, the compound was called inactive in assay [1] and in assay [2].

`COc1cccc(-c2cc(C(=O)N3CCCCCC3)no2)c1`: the compound was called inactive in assay [1] and in assay [2].

Take `C[C@@H]1CN([C@@H](C)CO)C(=O)c2cc(NS(C)(=O)=O)ccc2O[C@@H](C)CCCCO[C@@H]1CN(C)Cc1ccc(C(F)(F)F)cc1`: the outcome in assay [1], in assay [2] and in assay [3] was inactive.

Turning to `COc1ccc2c3c([nH]c2c1)[C@H](CO)N(C(C)=O)CC31CCN(C(=O)CN2CCOCC2)CC1`, the call in assay [1], in assay [2] and in assay [3] was inactive.

Regarding `CC(C)Oc1ccc(CNC(=O)CC(c2ccccc2)c2cc(Cl)ccc2O)cc1` (stereo not drawn), the result in assay [1] and in assay [2] was inactive.

In the case of `CCc1ccc2ncc(S(=O)(=O)c3ccc(C)c(C)c3)c(N3CCCC3)c2c1`, the compound was classed as inactive in assay [1], in assay [2] and in assay [3].

Consider `O=C(NCCOc1ccccc1)[C@@H]1CCCN1C(=O)c1cccs1`, for which the compound was classed as inactive in assay [1], in assay [2] and in assay [3].

As to `CC(C)N(C(=O)Nc1ccc2nsnc2c1)C(C)C`, the compound was called inactive in assay [1], in assay [2] and in assay [3].

Turning to `O=C(Nc1cc(S(=O)(=O)Nc2ccccc2Cl)ccc1O)c1ccc(F)cc1F`, the outcome in assay [1], in assay [2] and in assay [3] was inactive.

As to `Clc1ccc(OCc2nc(-c3ccccn3)no2)c(Br)c1`, the compound was called inactive in assay [1] and in assay [2].

Consider `CC1CN(C(=O)c2cccc(S(=O)(=O)Nc3cc(Cl)ccc3Cl)c2)CC(C)O1` (stereo not drawn), for which the call in assay [1], in assay [2] and in assay [3] was inactive.

In the case of `FC(F)(F)c1cccc(CC2CN(Cc3ccccc3)Cc3ccccc3N2c2cc(Cl)cc(Cl)c2)c1` (stereo not drawn), the compound was classed as inactive in assay [1] and in assay [2].

As for `COc1ccc(-c2cc(C(=O)N3CCOCC3)no2)cc1`, the call in assay [1] and in assay [2] was inactive.

Take `C[C@H]1CCCCO[C@H](CN(C)C(=O)Nc2cccc3ccccc23)[C@@H](C)CN([C@@H](C)CO)C(=O)c2cc(NS(=O)(=O)c3cn(C)cn3)ccc2O1`: the result in assay [1], in assay [2] and in assay [3] was inactive.

On to `COc1ccc(-c2cc(C)nc3c(-c4ccccc4)cnn23)cc1`, for which the compound was called inactive in assay [1] and in assay [2].

With `O=C(Cc1ccccc1Cl)Nc1cccnc1`, the outcome in assay [1], in assay [2] and in assay [3] was inactive.

In the case of `C[C@H](CO)N1C[C@H](C)[C@H](CN(C)C(=O)Nc2ccc3c(c2)OCO3)OCCCC[C@H](C)Oc2ccc(NC(=O)NC3CCCCC3)cc2C1=O`, the compound was called inactive in assay [1], in assay [2] and in assay [3].

As for `CO[C@H]1CN(C)C(=O)c2ccc(NC(=O)c3ccc(-c4ccccc4)cc3)cc2OC[C@@H](C)NC[C@@H]1C`, the outcome in assay [1], in assay [2] and in assay [3] was inactive.

Regarding `CC(C)NC(=O)Nc1ccc2c(c1)C(=O)N([C@H](C)CO)C[C@@H](C)[C@H](CN(C)S(C)(=O)=O)OCCCC[C@H](C)O2`, the result in assay [1], in assay [2] and in assay [3] was inactive.

Turning to `O=C(CN1C(=O)c2ccccc2S1(=O)=O)c1ccc(F)c(F)c1`, the outcome in assay [1] and in assay [2] was inactive.

On to `Cc1cccn2c(CNCC3(c4ccccc4)CCCC3)c(C(=O)N3CCOCC3)nc12`, for which the compound was classed as inactive in assay [1], in assay [2] and in assay [3].

As for `CC1(c2ccccc2Cl)NC(=O)N(CC(=O)N2CCc3ccccc32)C1=O` (stereo not drawn), the result in assay [1], in assay [2] and in assay [3] was inactive.

With `O=C(Nc1nc2c(s1)CCCC2)C1COc2ccccc2O1` (stereo not drawn), the result in assay [1] and in assay [2] was inactive.

As to `CCOC(=O)C1=CCN(S(=O)(=O)c2ccccc2C)C1c1cccc(C)c1` (stereo not drawn), the outcome in assay [1], in assay [2] and in assay [3] was inactive.

Consider `COc1ccccc1CNS(=O)(=O)c1ccc(N2CCCC2)cc1Br`, for which the compound was classed as inactive in assay [1], in assay [2] and in assay [3].

For `Cc1cnc(NC(=O)c2ccc(OCC3CCCO3)cc2)s1` (stereo not drawn), the call in assay [1] and in assay [2] was inactive.

With `COc1ccc(-c2cc(C(=O)N3CCCC3)no2)cc1`, the outcome in assay [1] and in assay [2] was inactive.

For `COc1ccc(-c2nc(-c3cccs3)no2)cc1`, the compound was classed as inactive in assay [1] and in assay [2].

`Cc1noc(C)c1S(=O)(=O)Nc1cccc2c1O[C@H](CN(C)C(=O)Nc1ccc(F)cc1)[C@H](C)CN([C@H](C)CO)C2=O`: the outcome in assay [1], in assay [2] and in assay [3] was inactive.

For `C[C@H](CO)N1C[C@H](C)[C@@H](CN(C)CC2CCOCC2)Oc2ncc(Br)cc2C1=O`, the compound was called inactive in assay [1], in assay [2] and in assay [3].

In the case of `C[C@@H]1CN([C@@H](C)CO)C(=O)c2cc(NS(=O)(=O)c3ccc(F)cc3)ccc2O[C@H]1CN(C)Cc1ccc(-c2ccccc2)cc1`, the outcome in assay [1] and in assay [2] was inactive.

On to `CO[C@@H]1CN(C)C(=O)c2ccc(NC(=O)C3CC3)cc2OC[C@@H](C)NC[C@@H]1C`, for which the result in assay [1], in assay [2] and in assay [3] was inactive.

On to `Cc1ccc2nc(-c3ccc(NC(=O)C(C)Sc4nncs4)cc3)sc2c1` (stereo not drawn), for which the call in assay [1] and in assay [2] was inactive.

For `C[C@@H]1CN([C@H](C)CO)C(=O)c2cc(C#CCN(C)C)cnc2O[C@@H]1CN(C)C(=O)CN1CCOCC1`, the compound was classed as inactive in assay [1], in assay [2] and in assay [3].

With `C[C@@H]1CN([C@@H](C)CO)C(=O)c2cccc(NC(=O)Nc3ccc(C(F)(F)F)cc3)c2O[C@H]1CN(C)C(=O)Nc1cccc2ccccc12`, the result in assay [1], in assay [2] and in assay [3] was inactive.

As for `CC(C)c1ccc(NC(=O)N2CCN(S(=O)(=O)c3ccccc3)CC2)cc1`, the call in assay [1], in assay [2] and in assay [3] was inactive.

`O=C(CC1CS(=O)(=O)CC1CC(=O)Nc1ccc2c(c1)OCCO2)Nc1ccc2c(c1)OCCO2` (stereo not drawn): the result in assay [1], in assay [2] and in assay [3] was inactive.

For the compound `O=C(C[C@H]1CC[C@H](NS(=O)(=O)c2cccc(F)c2)[C@@H](CO)O1)N1CCCCC1`, the compound was called inactive in assay [1], in assay [2] and in assay [3].

On to `OC1CCC(Nc2ccn3nc(-c4cccc(OCc5ccccc5)c4)cc3n2)CC1` (stereo not drawn), for which the call in assay [1] and in assay [2] was inactive.

Take `CC(C)(C)c1ccc(C(=O)NCCOc2ccccc2F)cc1`: the call in assay [1] and in assay [2] was inactive.

Consider `C[C@H](CO)N1C[C@H](C)[C@@H](CN(C)S(=O)(=O)c2cccs2)Oc2c(cccc2N(C)C)C1=O`, for which the outcome in assay [1], in assay [2] and in assay [3] was inactive.

Take `Cn1cnc(S(=O)(=O)N2C[C@@H](O)COC[C@H]3O[C@H](CC(=O)NC4CCCC4)CC[C@@H]32)c1`: the outcome in assay [1], in assay [2] and in assay [3] was inactive.

In the case of `COCC#Cc1ccc2c(c1)O[C@H](CN(C)S(=O)(=O)c1cccc(F)c1)[C@@H](C)CN([C@H](C)CO)S2(=O)=O`, the compound was called inactive in assay [1] and in assay [3].

In the case of `COc1ccc(S(=O)(=O)Nc2ccc3c(c2)C(=O)N([C@H](C)CO)C[C@H](C)[C@H](CN(C)S(=O)(=O)c2ccc(F)cc2)OCCCC[C@@H](C)O3)cc1`, the compound was classed as inactive in assay [1], in assay [2] and in assay [3].

`CCCCC(=O)N(C)c1c(C)nc2ccc(C(=O)N3CCCCC3)cn12`: the call in assay [1], in assay [2] and in assay [3] was inactive.

For the compound `CCc1nnc(NC(=O)CSc2nnc3ncccn23)s1`, the call in assay [1], in assay [2] and in assay [3] was inactive.

Take `O=C(c1ccc(F)cc1)N1CC(=O)N2[C@@H](CO)[C@@H](c3ccc(C#CC4CCCC4)cc3)[C@@H]2C1`: the compound was called inactive in assay [1], in assay [2] and in assay [3].

Consider `Cc1ccc(NC(=O)c2ncn(CC(=O)NCc3ccc4[nH]ccc4c3)n2)cc1C`, for which the compound was called inactive in assay [1], in assay [2] and in assay [3].

In the case of `COc1ccc(N(CC(=O)NCc2cccs2)S(=O)(=O)c2ccc(C(C)=O)cc2)cc1`, the outcome in assay [1] and in assay [3] was inactive.

With `CCOC(=O)C(C)N1c2cccc3cccc(c23)S1(=O)=O` (stereo not drawn), the result in assay [1], in assay [2] and in assay [3] was inactive.

For `COc1ccccc1C=NNC(=O)c1ccncc1`, the compound was classed as inactive in assay [1], in assay [2] and in assay [3].

Turning to `CCOC(=O)Nc1ccc(N2CCOCC2)c(S(=O)(=O)Nc2ccc(Cl)cc2)c1`, the activity change, negative = cytotoxicity in assay [1] is 19.4% [at 6 µM]. Moreover, the outcome in assay [2] and in assay [3] was inactive.
